Screening results as filed in PubChem BioAssay.
Compounds with a hit are over-represented: about 19% of the library has one in this group of screens.
TDP1 cell noCPT: qHTS for Inhibitors of human tyrosyl-DNA phosphodiesterase 1 (TDP1): qHTS in cells in absence of CPT; Potency, µM (highest dose often 46.2 µM), for the others: at the highest dose activity change, negative = growth inhibition, actives largely listed as inhibitors; 420,000 compounds, 15% hits; DT40 Tdp1-/- hTDP1 cells, no CPT, ATP luminescence, 48 h; note: potency is the fitted concentration of half-maximal effect; % is set by controls: 0 for no effect and ±100 for the full control effect; nearly all actives have a fitted effect of over 55% in size
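Growth kinetics read by CellTiter-Glo luminescence after ≥48 hr at 37 °C. Cells: DT40 Tdp1-/- stably carrying human TDP1, 400 per well, compound exposure in the absence of CPT (DMSO vehicle).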
IL-1B inflam inh: qHTS for Inhibitors of Inflammasome Signaling: IL-1-beta AlphaLISA Primary Screen. THP-1 LPS/ATP IL-1B secretion, AlphaLISA, 16 h; stronger effect = lower value. activity change, % at 57.5 µM. 360,000 compounds, 4.7% hits. AID 743279, 2014; in the data active = activity change below about -50%; inconclusive = mostly about -30% to -49%; note: % is set by controls: 0 for no effect and ±100 for the full control effect
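THP-1 cells pretreated 1 hr with compounds (up to 57.5 uM final), then stimulated with LPS (250 ng/mL final) plus ATP (1.25 mM final); secreted IL-1B measured by AlphaLISA after 16 hr, decreased signal indicating inhibition.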
DT40 TDP1 CPT: qHTS for Inhibitors of human tyrosyl-DNA phosphodiesterase 1 (TDP1): qHTS in cells in presence of CPT. Potency, µM (series often up to 46.2 µM), without a hit: at the top dose activity change, negative = growth inhibition, hits mostly inhibitors. 420,000 compounds, 12% hits. chicken DT40 Tdp1-/-;hTDP1 cells + 20 nM CPT, ATP luminescence, 48 h; note: potency is the fitted concentration of half-maximal effect; % is set by controls: 0 for no effect and ±100 for the full control effect; nearly all actives have a fitted effect of over 55% in size
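Chicken DT40 Tdp1-/- cells complemented with human TDP1, 400 cells/well, exposed to compounds plus 20 nM camptothecin for at least 48 h at 37 C; viability read as ATP content by CellTiter-Glo luminescence.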
TGFb inhibitor: qHTS for Inhibitors of TGF-b; HepG2 CAGA-GFP TGF-b/SMAD3 reporter, GFP fluorescence, 18 h; TGF-beta stimulated, 500 pg/mL final; Potency, µM (highest dose often 46.1 µM), for the others: top-dose activity, negative = inhibition, actives largely listed as inhibitors; 410,000 compounds, 1.2% hits; note: potency is the fitted concentration of half-maximal effect; % is set by controls: 0 for no effect and ±100 for the full control effect; nearly all actives have a fitted effect of over 65% in size
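HEPG2 CAGA-GFP, 1000 cells/well; 2 h settle, 37 C; cpd via pin tool; TGF-b 500 pg/mL final; 18 h, 37 C; GFP imaging ex488/em500-530; %Activity normalised to -TGF-b and +DMSO controls; CRC fit, curve class.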
HepG2 viability: qHTS for Inhibitors of TGF-b: Cytotox Counterscreen; HepG2 CAGA-GFP viability, ATP luminescence, 18 h; Potency, µM (highest dose often 46.1 µM), without a hit: top-dose activity change, negative = cytotoxicity, actives largely listed as cytotoxic; 410,000 compounds, 0.76% hits; note: potency is the fitted concentration of half-maximal effect
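HepG2 CAGA-GFP cells (1000/well, DMEM with 1% FBS) received compound, then TGF-beta at 500 pg/mL final, and were incubated 18 hours at 37 degrees C. Viability was read by CellTiter-Glo luminescence. Media-only wells were set as complete cell-killing and DMSO as no toxicity.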
TDP1 inh: qHTS Assay for Inhibitors of Tyrosyl-DNA Phosphodiesterase (TDP1) | 350,000 compounds, 0.28% hits | Potency, µM (titrated, usually from 130 µM), for the others: top-dose activity change, negative = inhibition, actives largely listed as inhibitors | Tyrosyl-DNA phosphodiesterase 1 (Homo sapiens), Q9NUW8 | recombinant TDP1, AlphaScreen DNA substrate cleavage; note: potency is the fitted concentration of half-maximal effect; % is set by controls: 0 for no effect and ±100 for the full control effect; nearly all actives have a fitted effect of over 40% in size
Target sequence (Q9NUW8 whole entry, looked up): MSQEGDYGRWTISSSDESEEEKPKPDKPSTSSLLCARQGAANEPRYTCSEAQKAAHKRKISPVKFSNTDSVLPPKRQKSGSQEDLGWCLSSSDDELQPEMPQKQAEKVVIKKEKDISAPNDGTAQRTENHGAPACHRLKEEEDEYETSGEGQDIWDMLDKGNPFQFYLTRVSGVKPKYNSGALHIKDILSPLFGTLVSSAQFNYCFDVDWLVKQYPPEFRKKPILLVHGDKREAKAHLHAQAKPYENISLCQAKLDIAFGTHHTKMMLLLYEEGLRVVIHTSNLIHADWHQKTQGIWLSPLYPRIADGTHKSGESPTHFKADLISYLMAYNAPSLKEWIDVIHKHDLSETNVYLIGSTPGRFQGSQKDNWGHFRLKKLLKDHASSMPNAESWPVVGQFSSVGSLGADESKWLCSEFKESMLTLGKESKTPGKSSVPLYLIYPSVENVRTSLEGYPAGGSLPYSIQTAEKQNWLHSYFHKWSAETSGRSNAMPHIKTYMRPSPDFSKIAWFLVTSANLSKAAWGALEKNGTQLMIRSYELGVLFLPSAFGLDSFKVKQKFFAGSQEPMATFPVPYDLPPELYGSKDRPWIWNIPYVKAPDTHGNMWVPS
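Tdp1 1 nM final; 15 min RT w/ cpd; substrate 15 nM, 5 min; beads 10 ug/ml, 10 min; AlphaScreen read. Neg ctrl: no enzyme.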
Numbers without * were called inactive; i = inactive; u = inconclusive; x = no result shown; [ ] = dose if it differs, or a comment. Unless noted, calls come from the whole dose curve; as a rule, active = well fitted curve in the direction sought with a large enough effect; inconclusive = small, poorly fitted or top-dose-only effect, or another doubt; inactive = no such curve, though single readings can be large; an effect the other way counts as inactive or inconclusive.

SMILES | TDP1 cell noCPT | IL-1B inflam inh | DT40 TDP1 CPT | TGFb inhibitor | HepG2 viability | TDP1 inh
O=C(CC1N=C2c3ccccc3N=C(SCC(=O)Nc3ccccc3F)N2C1=O)NCc1ccc2c(c1)OCO2 (stereo not drawn) | u | x | u | u | -0.4% | -2.1%[12.3 µM]
Cc1nn(-c2ccccc2)c(N)c1C1(O)C(=O)N(C(C)C)c2ccccc21 (stereo not drawn) | 8.2µM* | 1.2 | 6.51µM* | 10.5% | -0.4% | 0.0%
COc1ccccc1-c1nn2c(=O)cc(CN3CCN(C(=O)/C=C/c4ccccc4)CC3)nc2s1 | 23.1µM* | x | u | u | -0.6% | 8.1%
COc1ccccc1NC(=O)Nc1nc(CC(=O)N2CCN(c3ccccc3OC)CC2)cs1 | 13µM* | -56.1* | 20.6µM* | -6.7% | 40.1% | 0.8%
COc1ccc2[nH]c(=O)c(CN(CCN(C)C)C(=O)NCc3ccccc3)cc2c1 | -19.3% | 21.9 | -12.0% | u | -13.6% | 2.1%
COc1cccc(OC)c1C(=O)Nc1cccc(-c2nc3cc(C)cc(C)c3o2)c1 | 7.31µM* | x | 13µM* | u | -32.1% | 1.9%
O=C1C(c2ccc(C(F)(F)F)cc2)=C(Nc2ccc(Cl)cc2)c2ccccc21 | 11.6µM* | x | 16.4µM* | 6.8% | -56.8% | 2.5%
CCOc1ccccc1CNC(=O)C1CCN(S(=O)(=O)N2CCC(C)CC2)CC1 | u | -19.0 | u | -5.4% | -12.7% | x
CCc1ccc(CN2CCC(Oc3cc(C(=O)NC4CC4)ccc3OC)CC2)cc1 | 14.6µM* | -4.0 | -31.6% | -8.3% | -20.4% | x
O=C(NNC1=Nc2ccccc2SC1)c1cccc([N+](=O)[O-])c1 | 23.1µM* | 52.8 | 16.4µM* | u | -0.7% | 6.2%
CC1=NN(c2nc(-c3ccc(C)cc3)cs2)C(=O)C1N=Nc1ccc(C(N)=O)cc1 (stereo not drawn) | 5.17µM* | 39.5 | 4.61µM* | u | 0.2% | 5.1%
N#C/C(=C\c1cc([N+](=O)[O-])ccc1Cl)C(N)=O | 2.91µM* | -88.8* | 2.59µM* | 5.7% | 0.5% | 0.5%
O=C(NCc1ccccc1Cl)c1ccc(Cn2c(=O)c3cccn3c3cccnc32)cc1 | -12.4% | x | -1.7% | -21.9% | -15.8% | 5.1%
O=C(CSc1nnnn1-c1ccc(F)cc1)NNC(=O)c1ccco1 | 2.1% | -6.6 | 7.7% | 5.2% | -5.9% | 3.1%
COc1ccnc(Oc2cccc(C(F)(F)F)c2)c1C(=O)N/C=N/OCc1ccccc1F | 20.6µM* | -58.5* | u | -23.4% | -22.8% | x
CCOC(=O)c1c(C)[nH]c(N=Nc2ccccc2Cl)c1C | u | -14.9 | u | u | -36.3% | 12.5%
CSc1ncnc2c1ccn2CC(=O)Nc1ccc(C)c(C)c1 | u | -5.0 | u | -14.4% | -18.4% | 0.3%
CSc1cccc(N2C(=O)N(CC(=O)NCc3ccccc3Cl)c3ccccc3S2(=O)=O)c1 | 16.4µM* | x | u | -22.4% | -37.9% | -3.4%
COc1ccc(CNC(=O)CN2CCC(NC(=O)c3ccc(OC)cc3)CC2)cc1 | -19.7% | -6.2 | 1.5% | 5.6% | -0.7% | 1.3%
COc1cc(/C=N/O)cc(Br)c1OCc1ccc(Cl)cc1 | u | u | u | u | 12.6µM* | 0.0%
Cc1ccc(S(=O)(=O)Oc2cccc(N3C(=O)C4CC=CCC4C3=O)c2)cc1 (stereo not drawn) | u | 17.1 | 16.4µM* | 11.2% | 1.4% | 3.9%
Cc1cccc(C)c1OCC(=O)OC/C(O)=C(\C#N)c1nc2ccccc2[nH]1 | 20.6µM* | -28.0 | u | 15.5% | -48.0% | 8.2%
COc1cc(C)c(NC(C)C(=O)c2c(C)[nH]c3ccccc23)cc1OC (stereo not drawn) | u | x | u | 25.9% | 4.9% | x
CC(C)(C)C1CCc2oc3ccc(NS(=O)(=O)c4cc(Cl)ccc4Cl)cc3c2C1 (stereo not drawn) | u | x | 25.9µM* | u | -67.8% | -1.3%[12.3 µM]
COc1ccc(CNC(=O)c2cc3c(=O)n(C)c4ccccc4c3n2C)cc1 | -1.4% | x | 20.3% | 1.5% | 3.8% | 9.2%
SMILES | TDP1 cell noCPT | IL-1B inflam inh | DT40 TDP1 CPT | TGFb inhibitor | HepG2 viability | TDP1 inh
COc1ccc(C(=O)NCCc2sc(-c3ccc(F)cc3)nc2C)cc1OC | 14.6µM* | x | u | u | -23.8% | 3.8%
CCSc1nnc(NC(=O)c2cc(=O)c3cc(C)ccc3o2)s1 | -1.9% | x | -2.8% | -2.7% | -0.6% | 1.2%
CCC(=O)N1c2ccccc2CC1C(=O)NCCc1ccccc1 (stereo not drawn) | 8.0% | x | -12.8% | 2.1% | 6.0% | 3.8%
COc1ccccc1N1CCN(C(=O)c2cc3c(=O)n(Cc4cccs4)ccc3nc2C)CC1 | u | x | u | u | -26.0% | -0.6%
COc1ccc(C(=O)NCCc2nnc3n2CCN(CC2CC=CCC2)CC3)cc1 (stereo not drawn) | -8.0% | x | -6.3% | x | x | x
CCN1CCN(c2ncc3c(n2)CC(c2cc(OC)c(OC)c(OC)c2)CC3=O)CC1 (stereo not drawn) | 3.26µM* | 26.5 | 4.61µM* | 1.5% | 4.3% | -4.2%
CC(C)(C)Nc1oc(-c2ccccc2)nc1-c1ccccc1 | x | x | x | x | x | 7.5%
Cn1c(=O)oc2cc(S(=O)(=O)NC(Cc3ccccc3)C(=O)Nc3ccc(F)c(Cl)c3)ccc21 (stereo not drawn) | -22.1% | x | -0.3% | 4.4% | -22.4% | -1.2%
O=C(CS)Nc1ccc2ccccc2c1 | 4.11µM* | -94.9* | 2.91µM* | -11.5% | -3.3% | 0.0%
CC(=O)C1=C(O)C(=CC=Cc2ccccc2)OC1=O | 16.4µM* | -1.8 | u | 4.9% | -2.7% | x
O=C1N(c2ccccc2)C(c2ccc(Cl)cc2)N2CCCN12 (stereo not drawn) | -21.5% | i | 1.5% | 4.1% | 0.2% | 1.4%
Clc1ccc(SCc2csc(N3CCOCC3)n2)cc1 | -29.0% | -16.1 | -0.9% | u | -7.6% | 0.0%
COC(=O)c1ccc(C(=O)OC)c(NC(=O)c2ccc(-c3ccccc3)s2)c1 | -14.7% | x | -3.8% | 1.4% | -2.0% | 0.0%
CCN(c1ccc(C)cc1C)S(=O)(=O)c1nnc(NC(=O)c2ccccc2OC)s1 | 16.4µM* | x | u | -1.4% | -33.9% | 0.0%
